Source: PubChem BioAssay (National Center for Advancing Translational Sciences (NCATS))
ALDH1A1 block: blocks purified human ALDH1A1 activity | P00352 | Purified ALDH1A1, NADH fluorescence, propionaldehyde substrate | Potency, µM (top dose mostly 75.3 µM), for inactives: at the top dose activity, negative = inhibition, usual class: inhibitors | actives 7.3% (n = 220,000) | AID 1030;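 further: potency means the concentration at half of the fitted maximal effect; plate controls were no enzyme wells and a reference inhibitor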
Target sequence (P00352 whole entry, looked up): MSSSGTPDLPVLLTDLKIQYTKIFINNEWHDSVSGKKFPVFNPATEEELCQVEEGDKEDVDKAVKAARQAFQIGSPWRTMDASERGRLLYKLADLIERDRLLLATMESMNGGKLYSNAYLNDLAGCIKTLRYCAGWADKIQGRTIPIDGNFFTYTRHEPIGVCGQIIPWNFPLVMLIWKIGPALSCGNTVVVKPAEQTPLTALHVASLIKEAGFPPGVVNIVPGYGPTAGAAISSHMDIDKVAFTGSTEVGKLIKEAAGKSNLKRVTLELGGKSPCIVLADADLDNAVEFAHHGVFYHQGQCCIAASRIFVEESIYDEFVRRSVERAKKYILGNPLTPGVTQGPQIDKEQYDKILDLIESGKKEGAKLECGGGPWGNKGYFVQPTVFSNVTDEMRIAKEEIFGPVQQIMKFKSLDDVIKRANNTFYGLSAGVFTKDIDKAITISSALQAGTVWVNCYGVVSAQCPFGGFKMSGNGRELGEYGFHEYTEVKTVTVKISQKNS
IMPase Li cell: membrane-permeable IMPase blocker, potentiated with lithium | CHO-M1 cells, IP1 TR-FRET (IP-One), carbachol + lithium | Potency, µM (top dose mostly 59.4 µM), without a hit: top-dose activity, negative = IMPase inhibition, actives largely listed as inhibitors | actives 0.35% (n = 210,000); active means well fitted inhibition curve with a large enough effect; inconclusive means small, poorly fitted or top-dose-only effect; inactive means no such curve, though single readings can be large or run the other way;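 further: IP1 builds up when IMPase is blocked and the TR-FRET signal falls; potency means the concentration at half of the fitted maximal effect; plate controls were basal vehicle for no effect and high inhibitor control for full effect; nearly all actives have a fitted effect of over 50% in size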
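CHO cells stably expressing M1 receptor (2000/well, cultured 16–30 h) treated 30 min at 37C with compound plus low lithium. Cytosolic IP1 by TR-FRET (665/620 ratio and 620 channel) after 10 min lysis; AC50 by Hill fit.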
PNC assembly inh: perinucleolar compartment assembly inhibition; actives 3.1% (n = 140,000); activity change (PNC), negative = inhibition, % at 10 µM; AID 2417; PC3M PTB-GFP, PNC prevalence imaging, 16 h; hits give low values;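 active means readout at or below -70, meaning at least 70% loss of cells showing the perinucleolar compartment, a nuclear body marking cancer cells; inconclusive means readout between -30 and a set limit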;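 further: plate controls were DMSO wells for no effect and camptothecin positive control wells for full effect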
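PC3M cells stably expressing PTB-GFP, 750–1000 cells/well, treated 16 h at 37 °C with compound (23 nl of library stock), in duplicate. After paraformaldehyde fixation and Hoechst stain, imaged at 20x; PNC prevalence scored by image analysis.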
HPGD block: HPGD (human) dehydrogenase inhibition | actives 4.3% (n = 150,000) | P15428 | Potency, µM, for inactives: top-dose activity change, negative = inhibition, most hits filed as inhibitors | purified HPGD, NADH fluorescence kinetic, PGE2 substrate; further: potency means the concentration at half of the fitted maximal effect
Target sequence (P15428 whole entry, looked up): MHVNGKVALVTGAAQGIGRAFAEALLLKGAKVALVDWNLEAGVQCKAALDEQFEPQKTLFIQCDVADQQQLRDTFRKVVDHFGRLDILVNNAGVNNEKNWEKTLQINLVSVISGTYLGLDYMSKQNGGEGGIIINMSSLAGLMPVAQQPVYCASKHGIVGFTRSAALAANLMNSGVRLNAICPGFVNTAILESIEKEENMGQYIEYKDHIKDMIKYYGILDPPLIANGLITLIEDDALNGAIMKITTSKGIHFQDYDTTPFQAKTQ
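NADH formation kinetics: reaction with 30 uM PGE2 and 1 mM NAD+ (final), 20 nM enzyme, Tris-HCl pH 8 with Tween 20, after 15 min compound preincubation at room temperature. Fluorescence change, last versus first of five reads.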
IMPase inh: IMPase inhibition in cells. CHO-M1 cells, IP1 accumulation, HTRF TR-FRET ratio. 120,000 tested, under 10 active. inhibition (IP1 accumulation), % at 46.1 µM. AID 901; active means well fitted curve in the direction sought with a large enough effect in the signal ratio, not every such curve was filed as active; inconclusive means small, poorly fitted or top-dose-only effect, or a change in a side signal; inactive means no such curve, though single readings can be large or run the other way; the % refers to the signal ratio;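 further: cells stimulated with carbachol in lithium chloride buffer; plate controls were DMSO basal wells for no effect and reference inhibitor wells for full effect; higher means more IMPase inhibition seen as more IP1 and lower FRET ratio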
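Elevated IP1 in lysates lowers TR-FRET signal (665/620 ratio and 620 channel reported). Cells were CHO-M1, given carbachol (50 uM as added) plus 50mM LiCl, pH 7.4, 30 min, 37C; compounds titrated up to 46 uM; AC50 by Hill equation.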
* = called active by the depositor; ? = inconclusive; . = not tested or not shown; [ ] = remark or other dose. This is a sample that favours compounds with a hit; in the whole collection about 11% have one here. Unless noted, the call rests on the fitted dose curve; in most records, active means well fitted inhibition curve with a large enough effect (not every such curve was filed as active); inconclusive means small, poorly fitted or top-dose-only effect, or another doubt; inactive means no such curve, though single readings can be large or run the other way. Unless noted, on the % scale 0 is the no-effect control and ±100 the full control effect.

SMILES	ALDH1A1 block	IMPase Li cell	PNC assembly inh	HPGD block	IMPase inh
O=C(NCc1cccnc1)C(=O)NCC(c1ccco1)N1CCN(c2ccccc2F)CC1 (stereo not given)	11µM*	-3%	?	-11%	.
NC/C=C\C(=O)O	-5%	-9%	.	-9%	-6
Cc1cc(-c2ccc(N=Nc3ccc4c(S(=O)(=O)O)cc(S(=O)(=O)O)c(N)c4c3O)c(C)c2)ccc1N=Nc1ccc2c(S(=O)(=O)O)cc(S(=O)(=O)O)c(N)c2c1O	?	272%	.	5µM*	?
CCN1CCCc2cc(CN(CCN3CCOCC3)C(=S)Nc3cccc(C)c3)ccc21	7.9µM*	11%	.	.	.
COc1cc(OC)c(OC)cc1C#N	6%	.	.	.	.
COc1ccc(/C=N\NC(=O)CNC(=O)C(c2ccccc2)c2ccccc2)cc1[N+](=O)[O-]	11µM*	9%	?	-13%	.
CCCNC(=O)CSc1nnc(-c2ccccc2Br)n1-c1cccc(C(F)(F)F)c1	2%	.	?	.	0
CCCC1CCc2c(sc(N)c2C(N)=O)C1 (stereo not given)	10µM*	-8%[38.3 µM]	-13	-12%	10
CN(CC(=O)N1CCCc2c1c(=O)oc1ccc(O)cc21)Cc1ccccc1	13µM*	5%	?	-15%	11
CCC1Oc2ccccc2N(CC(=O)NCc2ccco2)C1=O (stereo not given)	-9%	12%	.	.	.
CNC(=O)NC(=O)CSc1nc(-c2cccs2)c(C#N)c(=O)[nH]1	-1%	5µM*	.	.	.
O=C(CN1C(=O)CC(c2ccco2)Sc2ccccc21)Nc1ccc2c(c1)OCCO2 (stereo not given)	14µM*	12%[38.3 µM]	18	-18%	6
COc1ccc(NC(=O)CN2CCC(C(N)=O)(N3CCCCC3)CC2)c(OC)c1	-9%	-2%	.	.	.
COc1ccc2[nH]cc(CCNc3nc(-c4ccccc4CN(C)C)nc4ccccc34)c2c1	?	11%	.	-18%	.
Cc1ccccc1Nc1c(-c2ccc(N3CCOCC3)cc2)nc2ccc(Br)cn12	.	.	.	.	3
Oc1csc(Cc2nc(-c3ccccc3F)cs2)n1	18µM*	18%	.	.	.
COC(=O)/C=C1/N/C(=N\c2nc(C)cc(C)n2)N(c2ccc(Cl)cc2)C1=O	-1%	-3%	0	-6%	.
Cc1c(Cl)cccc1NC(=O)c1cc(-c2ccccc2O)n[nH]1	11%	40%[38.3 µM]	-25	13µM*	7
O=C(NCc1ccco1)c1ccc(N2CCCCC2)c([N+](=O)[O-])c1	?	17%	?	32µM*	.
O=c1nc2n(c3c4c(sc13)CCC4)CCC2	18µM*	38%[38.3 µM]	23	-20%	7
COc1cc(OC)cc(C(=O)NCC(=O)OCC(=O)N2CC(C)CC(C)C2)c1 (stereo not given)	?	5%	.	.	.
C[N+]1(C2CCC3CCCC2C3O)CCCCC1 (stereo not given)	1%	12%	.	.	.
COc1cccc(/C=N/NC(=S)Nc2cccc(C(=O)O)c2)c1	32µM*	2%	.	.	.
CCc1nc2sc3ccccc3c(=O)c2c(=O)n1CCOC	?	13%[38.3 µM]	74	-9%	3
N#CN(Cc1ccccc1)Cc1ccccc1	40µM*	.	.	.	.
SMILES	ALDH1A1 block	IMPase Li cell	PNC assembly inh	HPGD block	IMPase inh
CCOC(=O)c1c(N)sc(C)c1-c1ccccc1	?	19%	.	25µM*	.
O=C(NCc1ccccc1)C1CCN(S(=O)(=O)c2cccc3cccnc23)CC1	11%	22%[38.3 µM]	1	-6%	-4
O=C(CSc1nnc(NC(=O)C2CCC2)s1)NC1CC1	10%	11%[38.3 µM]	?	-8%	10
C(=N\N1CCN(c2ccccn2)CC1)/c1ccco1	18µM*	11%	.	.	.
CCNc1nc(NC(C)C)nc(N(C#N)Cc2ccccc2)n1	1.8µM*	26%[38.3 µM]	?	-11%	4
CCCCCCN=C(C)c1ccccc1O	1%	.	.	.	.
CC(CC(=O)Nc1cc([N+](=O)[O-])ccc1Cl)c1ccccc1 (stereo not given)	-6%	8%[38.3 µM]	-1	-11%	-5
Cn1cccc1Cc1nnc(SCC(=O)NC2CCCCC2)n1-c1ccc(F)cc1	20µM*	-7%[38.3 µM]	-14	-8%	-1
O=C(Nc1cc(Cl)ccn1)C1(c2ccccc2)CC1(Cl)Cl (stereo not given)	4%	.	.	.	.
COc1ccc(NC(=O)/C=C/c2ccc(Br)o2)cn1	22µM*	6%	.	.	.
CCCn1c(C)nc2c(NCCCCN3CCCC3)nc(C)nc21	-8%	-3%	.	-15%	.
CC(=O)/C(=C\c1ccccc1)CC(=O)O	4%	12%	.	-9%	.
COCc1cc(C)nc(SCC[N+](C)(C)CC(=O)Nc2cccc(C(F)(F)F)c2)c1C#N	11µM*	36%	.	.	.
C=CCn1c(SCC(=O)NCCCC)nc2scc(-c3ccco3)c2c1=O	20µM*	4%	31	-22%	12[0.0738 µM]
Clc1cccc(-c2ccc(CNCCCN3CCOCC3)o2)c1	28µM*	15%	.	.	.
CCc1nnc(NC(=O)CSc2nnc(-c3ccc(NS(=O)(=O)c4ccccc4)cc3)o2)s1	-11%	4%	-26	14µM*	-3
C/C(=N\NS(=O)(=O)c1ccc(C)cc1)c1ccc(C)s1	18µM*	14%[38.3 µM]	78	-2%	3
O=C(Nc1ccc(N2CCOCC2)cc1)c1ccc(S(=O)(=O)N2CCCCC2)cc1	0.11µM*	.	?	.	-10
CC(=O)CCc1ccc(Oc2nc(-c3cccnc3)nc3ccccc23)cc1	-2%	27%	.	.	.
CC(C)=CCn1cnc2c1C(NOCc1ccccc1)=NCN2	9%	25%	.	-10%	.
Cn1cc(Cl)c(C(=O)NC(=S)Nc2sc3c(c2C#N)CCCCC3)n1	?	-7%	15	10µM*	.
O=[N+]([O-])c1cccc2ccc(/C=C/c3ccc(F)cc3)nc12	?	0%	-114*	-9%	.
COC(=O)C1=C(C)C(c2cccs2)NC(=O)N1C (stereo not given)	-4%	8%	-100*	-13%	0
CN(Cc1ccco1)c1cc(-c2ccc3c(c2)OCO3)ncn1	?	15%	.	.	.
COc1ccccc1CCn1c(=O)c(-c2ccc(Cl)cc2)nc2cncnc21	6%	6%	.	-3%	.
Cc1ccc2nc(C(Cl)(Cl)Cl)nc(N/N=C/c3ccncc3)c2c1	-5%	-3%	.	.	.
Cc1ccccc1C(=O)NC1CCN(C(=O)N(c2ccccc2)c2ccccc2)CC1	?	3%[38.3 µM]	37	-19%	-4
Fc1ccc(CSc2ncnc3scc(-c4ccccc4)c23)cc1	-2%	19%	26	-15%	.
COc1ccc(C2NC(=S)NC3=C2CCCC3=C2SCCS2)cc1 (stereo not given)	?	8%	.	.	.
CCn1c(SCC(=O)c2ccc(NS(=O)(=O)c3ccccc3)cc2)nnc1-c1cccs1	?	12%[38.3 µM]	7	22µM*	-6
